Compound activity deposited in PubChem BioAssay by National Center for Advancing Translational Sciences (NCATS).
S2 tox: viability counter-screen for ATXN expression inhibitors; AID 651635; S2 cells (HEK-293 line with an ATXN2-luciferase reporter) viability, CellTiter-Fluor protease fluorescence, 24 h; 400,000 compounds, 0.49% hits; Potency, µM (series often up to 56.7 µM), most hits filed as cytotoxic; note: nearly all actives have a fitted effect of over 40% in size
KB-3-1 tox: kills parental KB-3-1 adenocarcinoma cells; KB-3-1 viability, CellTiter-Glo ATP luminescence, 72 h; Potency, µM (titrated, usually from 46.1 µM), usual class: cytotoxic; 400,000 compounds, 1.4% hits; note: % is set by controls: 0 for no effect and ±100 for the full control effect; nearly all actives have a fitted effect of over 60% in size
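Screening of KB-3-1 cells (DMEM, 10% FBS, phenol-red free) ran from lowest to highest compound concentration; after 72 h at 37 °C viability was read luminescently and curves fitted.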
KB-V1 cytotox: KB-V1 MDR subline cytotoxicity; Potency, µM (titrated, usually from 46.1 µM), usual class: cytotoxic; KB-V1 MDR cells viability, CellTiter-Glo, 72 h; 400,000 compounds, 3.4% hits; note: % is set by controls: 0 for no effect and ±100 for the full control effect; nearly all actives have a fitted effect of over 60% in size
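Following 72 h at 37 degrees C with compound, KB-V1 cell viability was read by CellTiter-Glo luminescence, medium being phenol-red-free DMEM plus 10% FBS; concentration-response parameters came from normalized, curve-fitted qHTS data.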
HT1080 IDH1KD tx: HT-1080 IDH1 knockdown cell toxicity (counter line) | HT-1080 IDH1 knockdown viability, ATP luminescence, 48 h | 360,000 compounds, 2% hits | Potency, µM (doses to about 46.1 µM), inactives show at the highest dose activity, negative = toxicity, hits mostly cytotoxic;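 note: 0% = DMSO wells and -100% = cell-free medium wells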
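% activity derives from luminescence (CellTiter-Glo), normalised to DMSO and no-cell wells. HT-1080-IDH1KD cells, 750/well, had 48 h compound exposure at 37 °C.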
ATXN2 expr inh: ATXN2 expression inhibition. Potency, µM (highest dose often 57 µM), for inactives: at the top dose activity change, negative = inhibition, actives largely listed as inhibitors. HEK-293 ATXN2-luciferase reporter, luminescence, 24 h. 360,000 compounds, 0.72% hits; note: % is set by controls: 0 for no effect and ±100 for the full control effect; nearly all actives have a fitted effect of over 55% in size
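ATXN2-luciferase reporter cells (luciferase flanked by upstream and downstream ATXN2 gene portions) were treated 24 h at 37 °C with compounds at up to 57 uM. SteadyGlo luminescence gave expression; GF-AFC fluorescence gave viability.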
HT1080NT lethal: kills 2HG-producing HT-1080-NT fibrosarcoma cells; HT-1080-NT fibrosarcoma viability, CellTiter-Glo ATP luminescence, 48 h; Potency, µM (series often up to 46.1 µM), for the others: at the top dose activity, negative = less viability, actives largely listed as cytotoxic; 360,000 compounds, 1.6% hits; AID 686970;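 note: NT is the 2HG producing partner of a matched IDH1 knockdown line; 0% = DMSO-treated cells and -100% = media-only wells without cells; nearly all actives have a fitted effect of over 55% in size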
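Viability by CellTiter-Glo luminescence after 48 h compound exposure at 37C of HT-1080-NT cells (750/well, RPMI, 5% FBS). % activity scaled between DMSO wells and medium-only wells, then curve-fitted and categorized by curve class.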
Numbers without * were called inactive; i = inactive; ? = inconclusive; . = no result shown; [ ] = dose if it differs, or a comment. Compounds with a hit are over-represented: about 6.2% of the library has one in this group of screens. Calls come from the whole dose curve; as a rule, active = well fitted curve in the direction sought with a large enough effect; inconclusive = small, poorly fitted or top-dose-only effect, or another doubt; inactive = no such curve, though single readings can be large; an effect the other way counts as inactive or inconclusive. Potency is the fitted concentration of half-maximal effect.

SMILES | S2 tox | KB-3-1 tox | KB-V1 cytotox | HT1080 IDH1KD tx | ATXN2 expr inh | HT1080NT lethal
CCN(CCCNC(=O)c1nn(-c2ccc(C)cc2)c(=O)c2c1c1ccccc1n2C)c1ccccc1 | i | i | i | . | 1% | .
CCCCCCC1CCC(C(=O)NC(C(=O)O)C(C)C)CC1 (stereo not given) | i | i | i | . | -2% | .
c1ccc2[nH]c(-c3cscn3)nc2c1 | i | i | i | 2% | 2% | 3%
Cc1ccc2c(c1)c1c(n2CC(O)Cn2c(C)nc3ccccc32)C(=O)CCC1 (stereo not given) | i | ? | i | 8% | -3% | 19%
COc1ccc(CNC(=O)c2ccc3nc(CCc4ccccc4)oc3c2)cc1 | i | i | i | . | 7% | .
CCc1cc2c(=O)c(-c3nc4ccccc4[nH]3)coc2cc1OC(=O)N1CCOCC1 | i | ? | 3.3µM* | 23% | 43% | -3%
C(=C\c1ccnc2ccccc12)/c1ccc(N2CCOCC2)cc1 | . | ? | i | . | . | .
CCCCNC(=S)NNC(=O)c1csc(C(C)C)c1 | i | i | 23µM* | -6% | 48% | -20%
COc1ccccc1N1CCN(C(=O)c2ccc(-c3ccc(Cl)cc3)o2)CC1 | ? | 4.6µM* | ? | 5.2µM* | . | 7.3µM*
Cc1cc(NC(=O)CCNS(=O)(=O)c2cccc3nsnc23)ccc1Br | i | i | i | . | -8% | .
O=C(Cn1cnc2sc(-c3ccccc3)cc2c1=O)NCc1ccccc1 | i | 7.3µM* | i | 6.3µM* | -28% | 7.9µM*
Clc1ccc(-c2nc3ccc(Cl)cn3c2Cc2cccc(Cl)c2)cc1 | i | i | i | ? | 13% | ?
O=C1c2ccccc2-c2onc3ccc(N4CCCC4)c1c23 | 24µM* | ? | ? | ? | ? | ?
COc1ccccc1N1CCN(S(=O)(=O)CCNC(=O)Cc2ccc(F)cc2)CC1 | i | ? | 18µM* | ? | -13% | -27%
Cc1ccc(CN2CC(C(=O)Nc3ccc(C)c(S(=O)(=O)N4CCCCC4)c3)CC2=O)cc1 (stereo not given) | i | 16µM* | 21µM* | -26% | -16% | -4%
ON=C1c2cc(OCCN3CCCCC3)ccc2-c2ccc(OCCN3CCCCC3)cc21 | ? | ? | ? | 23µM* | ? | 21µM*
O=C1CCCC2=C1C(c1ccccc1Cl)N=C(Nc1nc3ccccc3o1)N2 (stereo not given) | . | i | i | . | . | .
O=c1c2ccccc2sc2c(CO)ccc(NCCN3CCCCC3)c12 | ? | ? | 16µM* | ? | 19µM* | -28%
O=C(Cc1ccccc1)Nc1cc(Cl)ccc1Sc1ccccc1 | i | i | 18µM* | 26% | 3% | 6%
CCc1ccccc1OCCCOc1ccc(OC)cc1 | i | i | i | -4% | -3% | 0%
CC(C)(C)[C@H]1CCC(=O)N(CCSc2ccc(Br)cc2)CC1 | . | i | ? | . | . | .
COc1ccc(-c2ocnc2C(=O)NCc2nn(-c3ccccc3)nc2C)cc1 | i | i | ? | 16µM* | . | ?
COC(=O)CC1=C(C(=O)OC)C(c2cccs2)C(C#N)=C(N)O1 (stereo not given) | i | i | i | 11% | -11% | 9%
CCc1nc2ccc(C(=O)Nc3ccc4c(c3)OCC(=O)N4)cn2c1N(CC)CCOC | i | ? | i | 13% | 11% | 3%
O=C1c2cccc3c(N4CCCCC4)ccc(c23)C(=O)N1c1ccccc1O | . | i | i | -8% | -5% | -10%
SMILES | S2 tox | KB-3-1 tox | KB-V1 cytotox | HT1080 IDH1KD tx | ATXN2 expr inh | HT1080NT lethal
CCCN1CNc2c(c(=O)[nH]c(=S)n2CCc2ccc(Cl)cc2)C1 | . | . | . | 0% | . | -7%
O=C(Nc1nnc(C2CC2)s1)C1Cc2ccccc2CN1S(=O)(=O)c1ccccc1F (stereo not given) | i | i | ? | 13µM* | 43% | ?
O=C(NCC1Cc2cccc(-c3cccnc3)c2O1)c1cc(-c2ccccc2)n[nH]1 (stereo not given) | i | . | . | . | . | .
CC(CNC(=O)c1ccc(Cn2c(SCc3ccccc3)nc3cccnc32)cc1)c1ccccc1 (stereo not given) | ? | i | ? | . | -14% | .
CCCCCCC[n+]1ccc(/C=C/c2c[nH]c3ccccc23)c2ccccc21 | . | 7.3µM* | ? | . | . | .
CCC1=Nc2cc(C(=O)NCc3cccnc3)ccc2Sc2ccc(C)cc21 | i | ? | ? | 2.6µM* | -24% | 2.3µM*
COc1cc(C(=O)Nc2ccc3c(c2)Cc2ccccc2-3)cc(OC)c1OC | ? | i | i | -13% | . | -2%
CCOC(=O)CCC(=O)Nc1ncnc2c1C(c1ccccc1)c1c(ccc3ccccc13)O2 (stereo not given) | ? | ? | i | . | ? | .
Cn1c(COc2ccc(Br)cc2)nnc1SC1CCc2ccccc2C1=O (stereo not given) | i | ? | 16µM* | -19% | -20% | -16%
COC(=O)[C@]12CCCCC=C1N(Cc1cccc3ccccc13)C(=O)[C@H](CC(=O)NCc1cccc(C(F)(F)F)c1)C2 | ? | ? | 9.2µM* | ? | ? | ?
CCOC(=O)c1sc(NC(=O)CSc2nc(C)cc(-c3ccccc3)n2)c(C#N)c1C | i | i | i | -7% | 10% | 18%
COc1cccc(C(=O)Nn2c(-c3cccs3)nc3ccccc3c2=O)c1OC | i | i | ? | -3% | -20%[11.3 µM] | 0%
Cc1ccc(NC(=O)Cc2ccc(-n3c(C)nc4cccnc43)cc2)c(Cl)c1 | . | 18µM* | 5.8µM* | . | . | .
COc1cc([N+](=O)[O-])ccc1NC(=O)N1CCC2(CC1)Nc1cc(F)ccc1-n1cccc12 | . | i | i | . | . | .
COc1cc(/C=C2/SC(=O)NC2=O)ccc1OC(=O)c1ccco1 | ? | 10µM* | ? | -22% | -6% | -6%
O=C(Cc1ccc2ccccc2c1)NO | . | . | . | 19% | . | 24%
COc1ccc(C(=O)CC2(O)C(=O)N(Cc3ccccc3Cl)c3ccccc32)cc1 (stereo not given) | ? | ? | 18µM* | . | ? | .
O=C(CN1CCOCC1)Nc1nc(-c2ccc3c(c2)CCN3S(=O)(=O)c2ccccc2)cs1 | ? | i | ? | -15% | ? | -27%
